Several values for one entry are separate records, joined by “and”; a condition that tells them apart may be missing. Identical values can stand only once. In all, about 5,500 compounds went through this assay and about 2,000 (36%) were called active. Roughly 18% stayed inconclusive and do not appear here. Rule as the data show it: active = normalized growth mostly below about 0.91 (no sharp cut-off); inconclusive = no clear call, values can overlap the other calls; inactive = mostly above about 0.92. Some of the results follow.
Experiment: chemical genetic growth profiling, strain panel (AID 1159580);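 also: tested at 20 µM; growth read once vehicle control cultures reached saturation at 30 °C; 1 = growth at the plate median or of vehicle wells; lower values mean less growth of the strain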
Conditions: S. cerevisiae deletion strains, growth OD

Measured: normalized growth

CC(=O)O[C@@H]1C2CC[C@@H]3C1(C[C@@H](O)[C@@]1(O)[C@@H](C[C@H](O)C1(C)C)[C@]3(C)O)C[C@@]2(C)O (stereo partly drawn)
inactive: locus YAL021C, strain ccr4, hits give low values 0.996 | locus YAL026C, strain drs2, hits give low values 0.984 | locus YAL030W, strain snc1, hits give low values 0.992 | locus YBL061C, strain skt5, hits give low values 1 | locus YBR009C, strain hhf1, hits give low values 0.99 | locus YBR021W, strain FUR4, hits give low values 1.02 | locus YBR023C, strain chs3, hits give low values 0.997 | locus YBR171W, strain sec66, hits give low values 0.979 | locus YBR229C, strain ROT2, hits give low values 0.958 | locus YBR231C, strain swc5, hits give low values 0.997 | locus YBR279W, strain paf1, hits give low values 1 | locus YCL011C, strain gbp2, hits give low values 0.985 | locus YCL016C, strain dcc1, hits give low values 0.987 | locus YCL029C, strain bik1, hits give low values 0.974 | locus YCL061C, strain MRC1, hits give low values 0.995 | locus YCL069W, strain vba3, hits give low values 0.989 | locus YCR088W, strain abp1, hits give low values 0.988 | locus YDL005C, strain med2, hits give low values 0.976 | locus YDL035C, strain GPR1, hits give low values 0.998 | locus YDL040C, strain nat1, hits give low values 0.986 | locus YDL074C, strain BRE1, hits give low values 1.07 | locus YDL101C, strain DUN1, hits give low values 0.988 | locus YDL134C, strain PPH21, hits give low values 1.05 | locus YDL185W, strain tfp1, hits give low values 0.992 | locus YDL192W, strain arf1, hits give low values 0.992 | locus YDR001C, strain nth1, hits give low values 0.996 | locus YDR069C, strain doa4, hits give low values 0.999 | locus YDR101C, strain arx1, hits give low values 0.976 | locus YDR137W, strain rgp1, hits give low values 0.922 | locus YDR159W, strain sac3, hits give low values 0.995 | locus YDR162C, strain NBP2, hits give low values 1.01 | locus YDR195W, strain ref2 0.962 | locus YDR297W, strain sur2, hits give low values 0.989 | locus YDR318W, strain mcm21, hits give low values 0.991 | locus YDR334W, strain swr1, hits give low values 0.957 | locus YDR335W, strain msn5, hits give low values 0.999 | locus YDR388W, hits give low values 0.996 | locus YDR392W, strain spt3, hits give low values 0.993 | locus YDR502C, strain sam2, hits give low values 1 | locus YEL003W, strain gim4, hits give low values 0.988 | locus YEL037C, strain rad23, hits give low values 0.997 | locus YEL061C, strain CIN8 (second series), hits give low values 0.99 | locus YER015W, strain faa2, hits give low values 0.997 | locus YER016W, strain bim1, hits give low values 0.985 | locus YER110C, hits give low values 0.96 | locus YER111C, strain swi4, hits give low values 0.998 | locus YER155C, strain BEM2 (second series), hits give low values 0.977 | locus YER155C, strain BEM2, hits give low values 0.997 | locus YER167W, strain BCK2, hits give low values 0.998 | locus YFR010W, strain ubp6, hits give low values 0.977 | locus YGL078C, strain dbp3, hits give low values 1 | locus YGL086W, strain mad1, hits give low values 1 | locus YGL167C, strain pmr1, hits give low values 0.998 | locus YGL173C, strain kem1, hits give low values 0.987 | locus YGL227W, strain vid30, hits give low values 0.998 | locus YGL240W, strain doc1, hits give low values 0.991 | locus YGL248W, strain PDE1, hits give low values 1.02 | locus YGL253W, strain hxk2, hits give low values 0.996 | locus YGR078C, strain PAC10, hits give low values 1.01 | locus YGR135W, strain pre9, hits give low values 1.05 | locus YGR252W, strain gcn5, hits give low values 1.08 | locus YHR013C, strain ard1, hits give low values 0.984 | locus YHR027C, strain rpn1, hits give low values 0.989 | locus YHR030C, strain SLT2, hits give low values 1 and 0.972 | locus YHR079C, strain IRE1 (second series), hits give low values 0.983 | locus YHR079C, strain IRE1, hits give low values 0.959 | locus YHR094C, strain hxt1, hits give low values 0.991 | locus YHR129C, strain ARP1, hits give low values 1.01 | locus YHR142W, strain chs7, hits give low values 0.997 | locus YHR200W, strain rpn10, hits give low values 0.995 | locus YIL066C, strain RNR3, hits give low values 1 | locus YIL073C, strain SPO22, hits give low values 1.08 | locus YIL125W, strain kgd1, hits give low values 0.971 | locus YIR030C, strain dcg1, hits give low values 0.993 | locus YJL092W, strain hpr5, hits give low values 0.985 | locus YJL095W, strain BCK1 (second series), hits give low values 0.996 | locus YJL095W, strain BCK1, hits give low values 1.06 and 0.981 | locus YJL115W, strain asf1, hits give low values 0.969 | locus YJL129C, strain trk1, hits give low values 0.992 | locus YJL134W, strain LCB3, hits give low values 0.99 | locus YJL154C, strain vps35, hits give low values 0.983 | locus YJL164C, strain tpk1, hits give low values 0.995 | locus YJL166W, strain qcr8, hits give low values 0.999 | locus YJL168C, strain set2, hits give low values 0.995 | locus YJL187C, strain SWE1 (second series), hits give low values 0.995 | locus YJL187C, strain SWE1, hits give low values 0.994 | locus YJR066W, strain TOR1, hits give low values 0.961 | locus YKL009W, strain mrt4, hits give low values 0.992 | locus YKL068W, hits give low values 0.988 | locus YKL085W, strain MDH1 (second series), hits give low values 0.999 | locus YKL085W, strain MDH1, hits give low values 0.999 | locus YKL160W, strain elf1, hits give low values 0.998 | locus YKL190W, strain CNB1, hits give low values 1.01 | locus YKR001C, strain vps1, hits give low values 0.997 | locus YKR026C, strain gcn3, hits give low values 0.987 | locus YKR091W, strain srl3, hits give low values 1 | locus YLL001W, strain dnm1, hits give low values 0.991 | locus YLL026W, hits give low values 0.993 | locus YLL041C, strain sdh2, hits give low values 0.989 | locus YLR027C, strain aat2, hits give low values 0.985 | locus YLR039C, strain RIC1, hits give low values 1.19 | locus YLR058C, strain SHM2, hits give low values 0.993 | locus YLR102C, strain apc9, hits give low values 0.999 | locus YLR113W, strain HOG1, hits give low values 0.987 | locus YLR221C, strain rsa3, hits give low values 0.992 | locus YLR258W, strain gsy2, hits give low values 0.983 | locus YLR262C, strain YPT6 (second series), hits give low values 1 | locus YLR268W, strain sec22, hits give low values 0.987 | locus YLR320W, strain mms22, hits give low values 1.01 | locus YLR342W, strain FKS1 (second series), hits give low values 0.986 | locus YLR342W, strain FKS1, hits give low values 1 | locus YLR357W, strain rsc2, hits give low values 0.995 | locus YLR370C, strain arc18, hits give low values 1 | locus YLR371W, strain rom2, hits give low values 1 | locus YLR384C, strain iki3, hits give low values 0.99 | locus YLR418C, strain cdc73, hits give low values 1.01 | locus YML016C, strain PPZ1, hits give low values 0.99 | locus YML032C, strain rad52, hits give low values 0.99 | locus YML120C, strain ndi1, hits give low values 0.994 | locus YML124C, strain tub3, hits give low values 1 | locus YMR058W, strain fet3, hits give low values 0.984 | locus YMR078C, strain ctf18, hits give low values 0.99 | locus YMR125W, strain sto1, hits give low values 0.981 | locus YMR129W, hits give low values 0.993 | locus YMR205C, strain PFK2, hits give low values 1.01 | locus YMR223W, strain ubp8, hits give low values 1.01 | locus YMR231W, strain pep5, hits give low values 0.993 | locus YMR263W, strain SAP30, hits give low values 0.991 | locus YMR307W, strain GAS1, hits give low values 1.16 | locus YNL067W, strain RPL9B, hits give low values 1.01 | locus YNL071W, strain lat1, hits give low values 0.981 | locus YNL153C, strain GIM3, hits give low values 0.994 | locus YNL183C, strain NPR1, hits give low values 0.952 | locus YNL209W, strain ssb2, hits give low values 0.987 | locus YNL233W, strain BNI4, hits give low values 1.05 | locus YNL248C, strain rpa49, hits give low values 0.98 | locus YNL250W, strain rad50, hits give low values 0.974 | locus YNL271C, strain bni1, hits give low values 1 | locus YNL298W, strain CLA4, hits give low values 0.992 | locus YNL307C, strain MCK1, hits give low values 0.99 | locus YNL322C, strain KRE1 (second series), hits give low values 0.99 | locus YNL322C, strain KRE1, hits give low values 0.992 | locus YNR049C, strain mso1, hits give low values 0.996 | locus YNR052C, strain pop2, hits give low values 1.01 | locus YOL006C, strain TOP1, hits give low values 1.16 | locus YOL012C, strain htz1 1.28 | locus YOL147C, strain pex11, hits give low values 1 | locus YOR001W, strain rrp6, hits give low values 0.987 | locus YOR061W, strain CKA2, hits give low values 0.985 | locus YOR069W, strain VPS5, hits give low values 1.01 | locus YOR070C, strain gyp1, hits give low values 0.985 | locus YOR080W, strain dia2, hits give low values 0.997 | locus YOR083W, strain WHI5, hits give low values 1 | locus YOR106W, strain vam3, hits give low values 0.985 | locus YOR136W, strain idh2, hits give low values 0.995 | locus YOR144C, strain elg1, hits give low values 0.994 | locus YOR184W, strain ser1, hits give low values 0.992 | locus YOR231W, strain MKK1, hits give low values 0.963 | locus YOR265W, strain rbl2, hits give low values 0.994 | locus YOR270C, strain vph1, hits give low values 0.984 | locus YOR290C, strain snf2, hits give low values 1 | locus YOR316C, strain cot1, hits give low values 0.987 | locus YPL051W, strain arl3, hits give low values 1.01 | locus YPL078C, strain atp4, hits give low values 0.996 | locus YPL106C, strain sse1, hits give low values 0.98 | locus YPL240C, strain hsp82, hits give low values 0.98 | locus YPL241C, strain CIN2, hits give low values 1.01 | locus YPL256C, strain CLN2, hits give low values 0.995 | locus YPR119W, strain clb2, hits give low values 0.992 | locus YPR141C, strain kar3, hits give low values 0.979 | locus YPR163C, strain tif3, hits give low values 1.01 | locus YPR167C, strain met16, hits give low values 1 | strain wtn01, hits give low values 0.985
